Where “and” joins values, the source holds several entries; their conditions need not be identical. Equal values may be shown once. Out of some 16,000 compounds screened, about 2,600 (16%) were called active. Another 20% or so got no clear call; they are omitted. Only a sample is shown. Values without a mark were called inactive. Calls come from the whole dose curve; as a rule, active = well fitted curve in the direction sought with a large enough effect; inconclusive = small, poorly fitted or top-dose-only effect, or effect the other way; inactive = no such curve, though single readings can be large or run the other way.
These compounds were tested against Cytochrome P450 2D6 (Homo sapiens) (UniProt P10635) (assay: Cytochrome panel assay with activity outcomes). Conditions: recombinant CYP, pro-luciferin dealkylation, luminescence, p450-cyp2d6; series mostly up to 57.1 µM.
% is set by controls: 0 for no effect and ±100 for the full control effect.

Cytochrome P450 2D6 (Homo sapiens), sequence (P10635 whole entry, looked up): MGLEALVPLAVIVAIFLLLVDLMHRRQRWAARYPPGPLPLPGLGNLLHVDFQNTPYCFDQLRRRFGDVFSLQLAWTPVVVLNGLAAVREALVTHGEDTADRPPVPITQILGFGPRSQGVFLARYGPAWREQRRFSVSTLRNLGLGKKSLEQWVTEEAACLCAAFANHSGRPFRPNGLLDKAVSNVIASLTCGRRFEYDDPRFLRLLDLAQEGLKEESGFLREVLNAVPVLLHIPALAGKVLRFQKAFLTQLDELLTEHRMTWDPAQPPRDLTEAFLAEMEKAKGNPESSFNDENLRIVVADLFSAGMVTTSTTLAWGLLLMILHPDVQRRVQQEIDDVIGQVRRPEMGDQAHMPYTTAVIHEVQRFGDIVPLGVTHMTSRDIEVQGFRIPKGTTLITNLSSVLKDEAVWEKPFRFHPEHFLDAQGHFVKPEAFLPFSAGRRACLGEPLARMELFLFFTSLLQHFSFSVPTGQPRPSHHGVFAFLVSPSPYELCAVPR

| Structure (SMILES) | AC50 | activity, negative = inhibition |
| --- | --- | --- |
| C/C=C\C[C@@H](C)[C@@H](O)[C@H]1C(=O)N[C@@H](CC)C(=O)N(C)CC(=O)N(C)[C@@H](CC(C)C)C(=O)N[C@@H](C(C)C)C(=O)N(C)[C@@H](CC(C)C)C(=O)N[C@@H](C)C(=O)N[C@H](C)C(=O)N(C)[C@@H](CC(C)C)C(=O)N(C)[C@@H](CC(C)C)C(=O)N(C)[C@@H](C(C)C)C(=O)N1C | inactive | – |
| COc1ncc2nc(C)c(=O)n(CCc3ccccc3)c2n1 | inactive | – |
| CC(C)(C)C1CCc2c(C(=O)N/N=C/c3cccs3)csc2C1 (stereo not drawn) | inactive | – |
| COc1cc(NC(=O)Cc2c(C(=O)O)[nH]c3ccccc23)cc(OC)c1OC | inactive | – |
| Nc1c(C(=O)NCc2ccccc2)sc2nc3c(cc12)C(=O)CCC3 | inactive | – |
| N#Cc1cccc(-c2nccc(NCc3ccccc3)n2)c1 | 7.94 µM (active) | – |
| C=C(Br)CN(C)CC(=C)Br | – | 9.77% [at 11.4 µM] |
| C[C@@]12CC[C@@H]3c4ccc(O)cc4CC[C@H]3[C@H]1CC[C@H]2O | inactive | – |
| CSc1ccccc1NC(=O)CSCc1ccc(C)cc1 | 14.1 µM (active) | – |
| O=C(O)CC(c1cccc2ccccc12)n1cccc1 (stereo not drawn) | inactive | – |
| CCCC(C(=O)Nc1nccs1)c1ccccc1 (stereo not drawn) | 25.1 µM (active) | – |
| Cc1ccc(NC(=O)Nc2ncccc2C)cc1 | inactive | – |
| NC(=O)c1nn(-c2ccccc2)c(=O)cc1O | inactive | – |
| CC1(C)Cc2c(sc3nc(SCC(=O)NCc4ccccc4)n(-c4ccccc4)c(=O)c23)CS1 | 3.55 µM (active) | – |
| CC1CCN(CC(=O)N2c3ccccc3Sc3cc4ccccc4cc32)CC1 | 3.98 µM (active) | – |
| N#Cc1c(NC(=O)C2CC(c3ccccc3Cl)=NO2)sc2c1CCC2 (stereo not drawn) | inactive | – |
| COc1ccc(CNC(=O)C2CSC(=O)C2)cc1 (stereo not drawn) | inactive | – |
| O=C(OCC(=O)c1ccc([N+](=O)[O-])cc1)/C(=C\c1ccc(Cl)cc1)NC(=O)c1ccccc1 | 14.1 µM (active) | – |
| c1cncc(-c2nnc3n2C2(CCCCC2)Cc2ccccc2-3)c1 | inactive | – |
| CC(=O)[C@@H]1[C@@H]2C(=O)N(C3CCCCC3)C(=O)[C@@H]2C2c3ccccc3C=CN21 (stereo partly drawn) | inactive | – |
| COc1ccc(N(C(=O)COc2ccccc2OC)S(=O)(=O)c2ccc(C)cc2)cc1 | inactive | – |
| C[C@@](Cc1ccc(O)c(O)c1)(NN)C(=O)O | inactive | – |
| O=C(OCCCN1CCCCC1)c1ccc(O)cc1 | 5.62 µM (active) | – |
| CCCSc1nc(NCc2ccco2)c2c3c(sc2n1)COC(C)(C)C3 | 14.1 µM (active) | – |
| Cc1cnc(NC(=O)CSc2ccc(Cl)cc2)s1 | 3.98 µM (active) | – |
| O=C1OC2CC3CC1CC(O)(C3)C2 (stereo not drawn) | inactive | – |

| Structure (SMILES) | AC50 | activity, negative = inhibition |
| --- | --- | --- |
| CC1CCCC(C)N1C(=O)c1cc(-c2ccc(Cl)c(Cl)c2)on1 (stereo not drawn) | inactive | – |
| COc1ncc2nc(-c3cccs3)c(=O)n(-c3ccccc3)c2n1 | inactive | – |
| CCc1ccc(-c2cc(C(F)(F)F)n3nc(C(=O)Nc4cnn(Cc5ccccc5C)c4)cc3n2)s1 | inactive | – |
| CN1CCN(C(=O)c2ccc3c(=O)n4c(nc3c2)CCCCC4)CC1 | inactive | – |
| CCCCCCCCN[C@@H](C)[C@H](O)c1ccc(SC(C)C)cc1 | 1 µM (active) | – |
| CSc1nc2ccccc2cc1/C=C(\C#N)c1cccc(Cl)c1 | inactive | – |
| N#Cc1cccc(-c2nc3cnc(N4CCNCC4)nc3n(C3CC3)c2=O)c1 | inactive | – |
| N#Cc1ccc(CN2CCC3(CC2)CCN(S(=O)(=O)c2ccccc2)CC3)cc1 | inactive | – |
| CN1[C@H](CC(=O)c2ccccc2)CCC[C@H]1C[C@H](O)c1ccccc1 | 25.1 µM (active) | – |
| COc1ccc(CC(NC(C)=O)C(=O)NC2CCN(C(=O)Nc3ccc(Cl)cc3)CC2)cc1OC (stereo not drawn) | inactive | – |
| CC(C)CC1NC(=S)N(C2CCCCC2)C1=O (stereo not drawn) | inactive | – |
| Cc1ccc(C(=O)O)cc1N1C(=O)c2cccc3cc(Br)cc(c23)C1=O | inactive | – |
| Cc1ccnc(NS(=O)(=O)c2ccc(N)cc2)n1 | inactive | – |
| c1nc(NCCN2CCOCC2)c2cc(-c3ccoc3)ccc2n1 | 2 µM (active) | – |
| CN(C)C(=O)c1ccc(-c2cncnc2NCCc2cnc[nH]2)cc1 | 0.794 µM (active) | – |
| COc1ccc(OCCSc2ncn[nH]2)cc1 | inactive | – |
| CSc1nc(N)nc(SCC(=O)Nc2ccc(Cl)cc2)c1C#N | 2.24 µM (active) | – |
| CC(C)c1cccc2nc3c(c([Si](C)(C)C(C)(C)C)c12)Cn1c-3cccc1=O | inactive | – |
| CCOC(=O)c1sc(NC(C)=O)nc1-c1ccccc1 | inactive | – |
| c1ccc(Nc2nc(-c3cccnc3)nc3ccccc23)cc1 | inactive | – |
| O=C(NNC(=O)C1CC(c2cccnc2)=NO1)Nc1cccc(F)c1 (stereo not drawn) | inactive | – |
| CO[C@@H](NC(N)=O)C(=O)O | – | 2.43% [at 11.4 µM] |
| Cc1ccc(-c2ccc(=O)n(CC(=O)NCCN3CCCCC3C)n2)cc1 (stereo not drawn) | 2 µM (active) | – |
| Cn1c(COc2nnc(-c3ccc(Cl)cc3)c3ccccc23)nc2ccccc21 | inactive | – |
| CCCCCSc1nncc(=O)[nH]1 | inactive | – |
| Cn1c(N)c(N=Nc2ccc(S(N)(=O)=O)cc2)c(=O)n(C)c1=O | – | 5.11% [at 11.4 µM] |

| Structure (SMILES) | AC50 | activity, negative = inhibition |
| --- | --- | --- |
| CCc1ccc(-c2ccc(C(=O)C(F)(F)F)[nH]2)cc1 | inactive | – |
| Cc1ccc(-c2nn(-c3ccccc3)cc2/C=N/NS(=O)(=O)c2ccccc2)cc1 | inactive | – |
| COC(=O)CCC(=O)Nc1cccc2ccccc12 | inactive | – |
| COc1ccccc1NC(=O)C1=C(C)Nc2nc(-c3ccc(N(C)C)cc3)nn2C1c1ccncc1 (stereo not drawn) | inactive | – |
| CCOC(=O)N/N=C1/C[C@@H](O)[C@@H](O)[C@@H]2[C@@H]3C(=O)N(c4cccc(Oc5ccccc5)c4)C(=O)[C@H]3CC[C@H]12 | – | 2.57% [at 11.4 µM] |
| CS(=O)(=O)Nc1cccc(-c2nc(NCc3cccnc3)c3ccccc3n2)c1 | 20 µM (active) | – |
| COc1cc([C@H](O)C(=O)O)ccc1O | inactive | – |
| Cc1cc(/C=N\NC(=O)c2cccs2)c(C)n1-c1ccc2ncccc2c1 | inactive | – |
| COc1ccc([N+](=O)[O-])cc1NC(=S)NC(NC(=O)Cc1ccc(OC)c(OC)c1)C(Cl)(Cl)Cl (stereo not drawn) | 0.355 µM (active) | – |
| CCOC(=O)N1CCN(C(=O)c2ccc(NC(C)=O)cc2)CC1 | inactive | – |
| O=C1C[C@@H](O)[C@@H](O)[C@H]2[C@@H]3C(=O)N(Cc4ccccc4)C(=O)[C@@H]3CC[C@H]12 | – | -0.874% [at 11.4 µM] and 9.9% [at 11.4 µM] |
| CCNc1ncc2nc(-c3cccs3)c(=O)n(Cc3cccc(OC)c3)c2n1 | inactive | – |
| Clc1ccccc1-c1nccc(-n2ccnc2)n1 | 7.94 µM (active) | – |
| COC(=O)c1c(C)[nH]c(O)c1C=Nc1ccc(C(C)C)cc1 | inactive | – |
| COc1ccc(NC(=O)N2CC[C@@]3(CCCN(C(C)=O)C3)C2)cc1 | inactive | – |
| CCOC(=O)Cc1csc(NS(=O)(=O)c2ccccc2)n1 | inactive | – |
| COc1ccc(CCNC(=O)C2CCN(S(=O)(=O)c3cccc4nsnc34)CC2)cc1OC | inactive | – |
| O=C(NNC(=O)c1ccccc1O)c1ccc(Cl)cc1 | 2.82 µM (active) | – |
| OCCN1CCOCCOCCN(CCO)CCN(CCO)CC1 | inactive | – |
| COc1cccc(-c2cc(C(F)(F)F)nc(N3CCCCC3)n2)c1 | inactive | – |
| CCCCN(CC)S(=O)(=O)N1CCC(C(=O)NCCCN2CCOCC2)CC1 | inactive | – |
| Cc1ccc(CNC(=O)CCNS(=O)(=O)c2ccc3c(c2)c(=O)n(C)c(=O)n3C)cc1 | inactive | – |
| CC(=O)N1CCC2(CC1)CN(C(=O)Nc1cccc(C#N)c1)C2 | inactive | – |
| CCOC(=O)c1ccc(Nc2nc(=O)c3cccnc3s2)cc1 | inactive | – |
| CC(C)C(NS(=O)(=O)c1cccs1)C(=O)NCCN1CCN(c2ccccc2)CC1 (stereo not drawn) | 14.1 µM (active) | – |
| COc1cc(C(=O)OCC(=O)Nc2cc(C)on2)cc(OC)c1OC | inactive | – |

| Structure (SMILES) | AC50 | activity, negative = inhibition |
| --- | --- | --- |
| CN(C(=O)COc1cccc(Br)c1)C1CCS(=O)(=O)C1 (stereo not drawn) | inactive | – |
| CCOc1ccc(CNC(=O)C2CC(=O)N(C3CCCC3)C2)cc1OC (stereo not drawn) | inactive | – |
| O=[N+]([O-])c1ccc(N2CCCC2)cc1NCc1ccccc1 | inactive | – |
| Cc1cccc(CNc2cc(-c3cccc(NS(C)(=O)=O)c3)ncn2)c1 | inactive | – |
| CCn1c(COc2ccccc2)nnc1SCC(=O)c1cccc([N+](=O)[O-])c1 | inactive | – |
| CN1CCN(c2ncc3nc(-c4ccccc4)c(=O)n(Cc4ccc(F)cc4)c3n2)CC1 | inactive | – |
| COc1ccc(NC(=O)COC(=O)c2c3c(nc4ccccc24)CCCC3)cc1 | inactive | – |
| COc1ccccc1/C=C/C(=O)c1c2c(c(C)[nH]c1=O)CCCC2 | inactive | – |
| COCCCNC(=O)C1CCN(S(=O)(=O)N(CC(C)C)CC(C)C)CC1 | inactive | – |
| COc1ccc(-c2nc3cnc(OC)nc3n(Cc3cccc(OC)c3)c2=O)cc1 | inactive | – |
| Cc1nc2cnc(N3CCOCC3)nc2n(C)c1=O | inactive | – |
| Nc1nc2c(ncn2COC(CO)CO)c(=O)[nH]1 | inactive | – |
| Cc1nn(C)c(C)c1CNC(=O)c1cnn2c1NC(c1ccccc1)CC2C(F)(F)F (stereo not drawn) | inactive | – |
| Cc1sc2nc(C3CC3)nc(SCC(=O)N3CC(=O)Nc4ccccc43)c2c1C | inactive | – |
| COc1ccc(C(=O)N2CCC3(CCCN(Cc4ccccc4)C3)CC2)cc1 | 7.94 µM (active) | – |
| Cc1cc(NC(=O)c2nn(C)c(C)c2[N+](=O)[O-])no1 | inactive | – |
| COCC(=O)N1CCC2(CCCN(C(=O)Nc3cccc(C#N)c3)C2)CC1 | inactive | – |
| CCOC(=O)c1sc2nc3c(cc2c1N)COC(C)(CC)C3 (stereo not drawn) | inactive | – |
| c1ccc2nc(C3=NCCN3)cnc2c1 | inactive | – |
| CC(C)(C)n1nc2c(c1NC(=O)c1ccc(S(=O)(=O)N3CCCCC3)cc1)CS(=O)C2 (stereo not drawn) | inactive | – |
| CC(C(=O)NC1CCCC1)N(C(=O)c1ccc(-c2ccccc2)[nH]1)c1ccccc1F (stereo not drawn) | inactive | – |
| CN(C(=O)Cn1nnc(-c2cccc(C(F)(F)F)c2)n1)C1CCCCC1 | inactive | – |
| COc1ccc(CNCCc2ccccc2)cc1OCC(N)=O | 0.398 µM (active) | – |
| COc1ccc(-c2ccc(=O)n(CC(=O)Nc3nnc(C(C)C)s3)n2)cc1OC | inactive | – |
| CCn1ccc(C(=O)NC2=C(C#N)CCC2)n1 | inactive | – |
